# Records with an inconclusive call do not appear. Where a call stands in place of a potency, no number is given. Active and inactive are the calls of the source. Calls follow the shape of the dose curve; as a rule, active = well fitted curve in the direction sought with a large enough effect; inconclusive = small, poorly fitted or top-dose-only effect, or another doubt; inactive = no such curve, though single readings can be large; an effect the other way counts as inactive or inconclusive.
# Experiment: Vero cells viability qHTS for Zika virus inhibitors (AID 1347167)
# Settings: cytotoxicity counter-screen (Zika); series mostly up to 45.9 µM
# From the text: (§1) Avindra Nath, Ph.D., National Institute of Neurological Disorders and Stroke (NINDS), Bethesda, MD
# (§2) Radhakrishnan Padmanabhan, Ph.D., Georgetown University (GU), Washington D.C.
# (§3) Zika Virus causes congenital defects, including microcephaly and is associated with Guillain-Barre syndrome, eningoencephalitis and myelitis in infected adult. […] Using a target-based approach, we hope to establish a screening paradigm to uncover novel, cell-active NS2B-NS3 protease (Zika Virus) specific inhibitors from NCATS' collection of small molecules using qHTS.
# (§4) Four assay panel was created to identify potential Zika Virus inhibitors. Namely, (1) GU unlinked NS2B-NS3 AMC tagged protease qHTS, (2) GU unlinked NS2B-NS3 Rhodamine tagged protease qHTS, (3) NINDS linked NS2B-NS3 AMC tagged protease qHTS, (4) NINDS linked NS2B-NS3 Rhodamine tagged protease qHTS. Identified inhibitors were screened against the Vero and HepG2 cell viability assays using CellTiter Glo to exclude cytotoxic compounds.
# (§5) Early Translation Branch (ETB)
# (§6) National Center for Advancing Translational Sciences (NCATS), Rockville, MD
# (§7) National Institute of Health (NIH), Bethesda, Maryland
# Vero and HepG2 Cell Viability Assay:
# Vero and HepG2 cell cytotoxicity were determined using a luminescent readout with CellTiter Glo reagent (Promega, Madison, WI), which is based on measuring the ATP content within cells. Briefly, 4 microL of Vero or HepG2 cells at 2.5 x 10^5 cells/mL in DMEM containing 4% FBS were dispensed into 1536-well solid bottom tissue treated white plate using a Multidrop Combi dispenser (Thermo Scientific). Plates were incubated at 37 degrees C, 95% humidity, and 5% CO2 overnight to allow for cell attachment. Compounds were dissolved in DMSO at different concentrations and transferred via pintool (Wako Automation), for a final concentration of 0.029 µM - 57 microM. Plates were again incubated for 24 to 48 hours, followed by a 2 microL addition of CellTiter Glo. Finally, plates were incubated for 30 minutes at 37 degrees C and 5% CO2 before being read on a ViewLux (Perkin Elmer) for luminescence.
row,SMILES,outcome
1,CO[C@H]1C[C@H](O[C@@H]2/C(C)=C/C[C@@H]3C[C@@H](C[C@]4(CC[C@H](C)[C@@H](C5CCCCC5)O4)O3)OC(=O)[C@@H]3C=C(C)/C(=N/O)[C@H]4OC/C(=C\C=C\[C@@H]2C)[C@]43O)O[C@@H](C)[C@@H]1O,inactive
2,C[C@H]1O[C@@H](O[C@H]2[C@@H](O)C[C@H](O[C@H]3[C@@H](O)C[C@H](O[C@H]4CC[C@@]5(C)[C@H](CC[C@@H]6[C@@H]5C[C@@H](O)[C@]5(C)[C@@H](C7=CC(=O)OC7)CC[C@]65O)C4)O[C@@H]3C)O[C@@H]2C)C[C@H](O)[C@@H]1O,inactive
3,O=C(O)Cc1cc(I)c(Oc2ccc(O)c(I)c2)c(I)c1,inactive

# Experiment: Tertiary RLuc qRT-PCR qHTS assay for Zika virus inhibitors (AID 1347169); also: top concentration of the series differs between compounds; nearly all actives have a fitted effect of over 55% in size
# Settings: infected Vero cells, reporter luminescence, 48-72 h; series mostly up to 45.9 µM
# From the text: as §1, §2, §3
# as §4, with “re-acquired and tested” for “screened”, “secondary confirmatory, orthogonal,” for “the Vero”, “counterscreens” for “HepG2 cell viability assays using CellTiter Glo”, “nonspecific inhibition.” for “cytotoxic compounds.”
# as §5, §6, §7
# 1536-well recombinant virus ZIKV-RLuc (Cambodian) Assay:
# For a follow-up assay, we adapted a high throughput orthogonal assay in 1536-well plate format to use the recombinant virus ZIKV-RLuc, in Vero cells. Briefly, three microL of Vero cells derived from a green monkey cell line, were dispensed Multidrop Dispenser into a solid bottom white 1,536-well plate at a concentration of 1,000 cells per well. The plate was incubated overnight in a CO2 incubator at 37 degrees C. Compounds were delivered as a 23 nL DMSO solution by Kalypsys pintool transfer. Following compound transfer, 2 microL of ZIKV-RLuc was added at an MOI of 1-2 and incubated in a CO2 incubator for 48-72 hrs at 37 degrees C. After sufficient incubation of infected cells in test plates, live cell Renilla luciferase substrate (Promega) was added. The luminescence signal was measured after 1-1.5 hrs exposure to substrate in ViewLux reader.
SMILES,Potency,"activity change, negative = inhibition"
CO[C@H]1C[C@H](O[C@@H]2/C(C)=C/C[C@@H]3C[C@@H](C[C@]4(CC[C@H](C)[C@@H](C5CCCCC5)O4)O3)OC(=O)[C@@H]3C=C(C)/C(=N/O)[C@H]4OC/C(=C\C=C\[C@@H]2C)[C@]43O)O[C@@H](C)[C@@H]1O,inactive,
CC(C)(C)CC(C)(C)c1cc(Cc2cc(C(C)(C)CC(C)(C)C)cc(-n3nc4ccccc4n3)c2O)c(O)c(-n2nc3ccccc3n2)c1,,-2.91% [at 1.74 µM] (inactive)
Cc1cc(-c2ccc(N=Nc3c(S(=O)(=O)O)cc4cc(S(=O)(=O)O)cc(N)c4c3O)c(C)c2)ccc1N=Nc1c(S(=O)(=O)O)cc2cc(S(=O)(=O)O)cc(N)c2c1O,inactive,
Cc1cc(-c2ccc(N=Nc3ccc4c(S(=O)(=O)O)cc(S(=O)(=O)O)c(N)c4c3O)c(C)c2)ccc1N=Nc1ccc2c(S(=O)(=O)O)cc(S(=O)(=O)O)c(N)c2c1O,inactive,
